Assay outcomes as filed in PubChem BioAssay.
The list is not random: actives were taken first. Their share in the collection is about 4%.
Beta cell apopt = inhibitors of cytokine-induced beta cell apoptosis, primary screen, luminescence; protection from apoptosis, % (no concentration beside the values); hit rate 0.8% among 300,000; INS-1E cytokine-induced death, ATP luminescence, 48 h; percent of positive-control rescue, neutral wells zero; AID 435005, 2010;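 active = Every replicate reaches about 75%, or at least half do and their mean reaches it too, limit read from the data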;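 also: higher means more ATP so stronger rescue from cytokine killing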
Mdm2-MdmX inh = inhibitors of human Mdm2-MdmX association, primary screen, cell-based, luminescence, split luciferase, SaOS-2, uHTS. AID 485346, 2010. inhibition, % at 8 µM. SaOS-2 split-luciferase Mdm2/MdmX complementation. hit rate 3% among 330,000;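 active = inhibition of at least 50% at 8 µM in the primary screen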
Target sequence (O15151 whole entry, looked up): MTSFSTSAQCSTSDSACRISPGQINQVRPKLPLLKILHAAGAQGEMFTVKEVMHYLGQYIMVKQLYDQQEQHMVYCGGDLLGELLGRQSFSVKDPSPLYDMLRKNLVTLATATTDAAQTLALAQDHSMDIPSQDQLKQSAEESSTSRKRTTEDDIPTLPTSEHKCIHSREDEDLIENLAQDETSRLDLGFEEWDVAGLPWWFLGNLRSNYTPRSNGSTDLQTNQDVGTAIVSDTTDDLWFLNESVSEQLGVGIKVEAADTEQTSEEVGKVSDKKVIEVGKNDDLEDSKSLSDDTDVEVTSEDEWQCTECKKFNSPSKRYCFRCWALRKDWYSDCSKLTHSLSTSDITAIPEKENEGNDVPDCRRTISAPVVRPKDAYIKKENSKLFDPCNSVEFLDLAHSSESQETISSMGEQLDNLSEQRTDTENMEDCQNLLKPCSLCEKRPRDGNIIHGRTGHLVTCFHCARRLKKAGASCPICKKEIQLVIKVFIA
Target sequence (Q00987 whole entry, looked up): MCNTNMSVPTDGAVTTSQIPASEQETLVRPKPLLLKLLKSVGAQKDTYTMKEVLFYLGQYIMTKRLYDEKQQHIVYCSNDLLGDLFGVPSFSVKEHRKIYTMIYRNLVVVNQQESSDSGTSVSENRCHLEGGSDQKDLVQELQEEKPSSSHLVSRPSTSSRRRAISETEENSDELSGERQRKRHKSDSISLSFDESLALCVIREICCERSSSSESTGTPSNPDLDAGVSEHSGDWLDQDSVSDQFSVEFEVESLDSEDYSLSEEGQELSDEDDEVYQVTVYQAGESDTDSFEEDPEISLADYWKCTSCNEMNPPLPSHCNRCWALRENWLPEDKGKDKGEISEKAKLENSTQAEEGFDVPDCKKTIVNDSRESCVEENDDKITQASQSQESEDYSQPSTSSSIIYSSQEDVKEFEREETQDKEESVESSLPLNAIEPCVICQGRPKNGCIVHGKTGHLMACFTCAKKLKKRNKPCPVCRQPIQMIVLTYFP
Jurkat NFkB inh = inhibitors of induced NF-kB luciferase reporter, primary screen, TCR NF-kB activation inhibitor project, cell-based, luminescence, uHTS; Jurkat, PMA/ionomycin-induced NF-kB luciferase reporter; inhibition, % at 4 µM; hit rate 0.53% among 330,000; AID 435003, 2010; in the data active = inhibition above about 50%
697 NFkB inh = inhibitors of PMA/ionomycin-induced NF-kB reporter, 697 cells, primary screen, B-cell NF-kB inhibitor project, cell-based, luminescence, uHTS; inhibition, % at 4 µM; hit rate 0.33% among 330,000; AID 435022, 2010; 697 B-cell NF-kB luciferase reporter, 16 h; in the data active = inhibition above about 35%
Gli-Sufu block = Gli-Sufu pathway antagonists, primary screen, luciferase luminescence, Sufu-KO-LIGHT cells, uHTS | Sufu-KO-LIGHT fibroblasts, Gli luciferase reporter luminescence | inhibition, % at 5 µM | hit rate 0.74% among 340,000 | AID 588413, 2011;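 active = inhibition above about 55%, limit read from the data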
A number is an active result; . = inactive; / = no result shown.

SMILES | Beta cell apopt | Mdm2-MdmX inh | Jurkat NFkB inh | 697 NFkB inh | Gli-Sufu block
Cc1cc(C(=O)CCC(=O)N(C)CC(=O)Nc2ccccc2Br)c(C)s1 | . | . | . | . | .
O=C(NCc1cccnc1)/C(=C\c1ccc(-c2ccc(Cl)c(Cl)c2)o1)S(=O)(=O)c1ccccc1 | 104.7 | / | / | / | .
Cc1ccc(C)c(-n2cc(CN3CCCN(C=O)CC3)c(-c3ccccc3)n2)c1 | . | . | . | . | .
COCc1cc(=O)[nH]c(Nc2nc(C)c3cc(OC)ccc3n2)n1 | . | . | . | . | /
O=C(O)c1ccc(N=NNc2cccc([N+](=O)[O-])c2)cc1 | . | . | . | . | .
COc1cc2cc(C(=O)N3CCOCC3)cc(-c3ccc(C)cc3)c2cc1OC | 101.4 | . | . | . | .
Cc1ccc(S(=O)(=O)n2nc(C)cc2C)cc1 | . | . | . | . | .
O=C(N/N=C/c1cn(-c2ccccc2)nc1-c1ccc(F)cc1)c1ccc(Br)o1 | 109.8 | . | . | . | .
COc1ccc(O)c(C(=O)c2cnc3nc4ccccc4n3c2)c1 | 83.3 | / | / | / | /
Cc1ccc(-n2nc3ccc(NC(=O)c4ccco4)cc3n2)cc1 | . | . | . | . | .
COc1cc(C(=O)NNC(=O)CSc2nnc3ccccn23)cc(OC)c1OC | . | . | . | . | .
Nc1ccc(N=Nc2ccccc2O)c(N)c1 | . | . | . | . | .
C/C(=N\Nc1ncc(Cl)cc1Cl)c1ccccn1 | / | / | / | / | 76.1
COc1ccc2[nH]c3c(=O)n(/N=C/[C@H]4C(C)C=C(C)CC4C)c(=O)[nH]c3c2c1 (some centres not stated) | . | . | . | . | .
COc1ccc(C(=O)NNC(=O)CSc2nnc(C)n2CC2CCCO2)cc1 (configuration not stated) | . | . | . | . | .
CCOc1ccc(Nc2nc(Cc3nnc(SCC(=O)c4ccc(C)c(C)c4)o3)cs2)cc1 | 97.4 | . | . | . | .
O=C(Nc1ccc(Br)cc1)C(c1ccccc1)c1ccccc1 | . | . | . | . | .
Oc1c(C(Nc2ccccn2)c2cccnc2)cc(Cl)c2cccnc12 (configuration not stated) | 84.6 | . | . | . | .
Cc1ccc(NC(=O)Cn2c(=O)oc3cc(S(=O)(=O)N4CCC(C)CC4)ccc32)cc1C | 76.0 | . | . | . | .
COc1cc(/C=N/NC(=O)c2cccnc2)ccc1OC(=O)c1cc(OC)c(OC)c(OC)c1 | 109.1 | . | . | . | .
CN1/C(=C\C=C2/SC(=S)NC2=O)C(C)(C)c2ccccc21 | 99.1 | . | . | . | 71.1
O=C1C(Cl)=C(Nc2ccc3cn[nH]c3c2)C(=O)c2ccccc21 | 110.3 | / | / | / | .
O=C(Nc1nc(-c2ccc3ccccc3c2)cs1)C1CCN(S(=O)(=O)c2cccs2)CC1 | . | . | . | . | .
Clc1ccccc1Nc1nc(-c2ccncc2)nc2ccccc12 | . | . | . | . | .
COc1ccc(C(=O)Nc2cc([N+](=O)[O-])ccc2N2CCN(C)CC2)cc1 | . | . | . | . | .
SMILES | Beta cell apopt | Mdm2-MdmX inh | Jurkat NFkB inh | 697 NFkB inh | Gli-Sufu block
CCNC(=O)/C=C1\NC(C)(C)Cc2c1ccc1ccccc21 | . | . | . | . | .
CC(=O)N(Cc1ccc(F)cc1)C1=C(NCc2ccccc2)C(=O)c2ccccc2C1=O | / | / | / | / | 91.5
COc1ccc2c(c1)CCC/C2=N/OC(=O)c1ccccc1OC | . | . | . | . | .
CC1=C(C)/C(=N\OS(=O)(=O)c2ccc(C)cc2)C=CC1=O | 106.2 | / | / | / | .
CC(=O)c1c(C)oc2ccc(N(C(C)=O)S(=O)(=O)c3cccc4cccnc34)cc12 | 104.4 | . | . | . | .
c1cc(-c2noc(CC3CCCCC3)n2)ccn1 | 79.1 | . | . | . | .
CCCN1CCCc2cc(CN)ccc21 | 98.1 | . | . | . | .
COc1ccc(C2/C=C\CN(C(=O)Nc3ccc(C(F)(F)F)cc3)CC(=O)N2Cc2ccc(F)cc2)cc1 (configuration not stated) | 80.6 | . | . | . | .
COc1cccc(/C=N/NC(=O)CNC(=O)c2cccs2)c1O | 86.0 | . | . | . | .
CCCCC(=O)NC(c1cccc([N+](=O)[O-])c1)c1ccc2cccnc2c1O (configuration not stated) | / | / | / | / | 62.3
Cc1ccc2c(c1)N(C(=O)CCC(=O)NCCCN1CCC(Cc3ccccc3)CC1)CCO2 | 99.4 | . | . | . | .
CC1=CC(C)(C)Nc2ccc(OS(=O)(=O)c3ccc(C)cc3)cc21 | . | . | . | . | .
N#CC1=C(N)Oc2c(ccc3cccnc23)C1c1cccnc1 (configuration not stated) | 98.7 | . | . | . | .
CC(OC(=O)C1CCCC1)C(=O)Nc1ncc(Cl)cc1Cl (configuration not stated) | . | . | . | . | .
CCCCCN=Cc1c(C)[nH]n(-c2nc3ccccc3s2)c1=O | 90.4 | . | . | . | .
O=C(Nc1ccc([N+](=O)[O-])cc1)Nc1ccc(OC(F)F)c(Cl)c1 | 132.0 | / | / | / | 57.6
Cc1ccc2cc(C3C(C#N)=C(N)Oc4c3ccc3cccnc43)c(=O)[nH]c2c1 (configuration not stated) | 88.3 | . | . | . | .
O=[N+]([O-])c1ccc(NC(c2ccccc2)c2ccc3cccnc3c2O)cc1 (configuration not stated) | / | / | / | / | 69.9
Oc1ccccc1N=Nc1ccccc1O | / | / | / | / | 87.2
COc1ccc(-n2sc3c(c2=S)-c2cc(OC)ccc2NC3(C)C)cc1 | . | . | . | . | .
Cc1nnc(NC(=O)C2COc3ccccc3O2)s1 (configuration not stated) | . | . | . | . | .
CC(C)COC(=O)c1ccc2c(c1O)C(=O)c1ccccc1C2=O | 85.2 | . | . | . | .
CCOc1ccc2nc(NC(=O)c3cccc(-c4cc5ccccc5oc4=O)c3)sc2c1 | 80.8 | / | / | / | .
CCc1ccc2[nH]c(=O)c(C3C(C#N)=C(N)Oc4c3ccc3cccnc43)cc2c1 (configuration not stated) | 94.3 | . | . | . | .
CC(=NNC(=S)Nc1ccccc1Cl)c1ccccn1 | / | / | / | / | 92.5
SMILES | Beta cell apopt | Mdm2-MdmX inh | Jurkat NFkB inh | 697 NFkB inh | Gli-Sufu block
Cc1ccc(NC(=O)Nc2ccc3c(c2)N(C)C(=O)CS3)nc1 | . | . | . | . | .
Cc1occc1-c1nnc(SCC(=O)N2CCCCC2)o1 | . | . | . | . | .
Cc1sc2nc(SCC(=O)C(C)(C)C)n(Cc3ccco3)c(=O)c2c1C | . | . | . | . | .
CC(=O)c1ccc(Nc2cnn(C34CC5CC(CC(CC(=O)O)(C5)C3)C4)c(=O)c2Cl)cc1 | . | . | . | . | .
Cc1cccc(NC(=O)c2cc3c(=O)n4ccccc4nc3s2)c1 | . | . | . | . | .
O=C(CC(Cc1ccccc1)C(=O)O)Nc1ccc(F)cc1 (configuration not stated) | / | . | . | . | .
